For 39 compounds, Potency results are on record in PubChem BioAssay (NCATS).

For assay [1], the target named is Glutathione peroxidase 1 (Homo sapiens) (UniProt P07203). Nature of the assay: Primary qHTS Assay for Inhibitors of Recombinant Selenoprotein Glutathione Peroxidase 1 (GPX1) (AID 1845191). Note: nearly all actives have a fitted effect of over 65% in size. Summed up:
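NADPH consumption tracked by fluorescence at 340/450 nm between t=0 and t=15 min, room temperature. Final mix: 10 nM GPX1, 100 nM glutathione reductase, 1 mM GSH, 0.5 mM NADPH, 0.5 mM cumene hydroperoxide, 0.01% BSA; 30 min compound–enzyme preincubation.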
(In general: qHTS replaces the single test concentration by a dilution series.)

For assay [2], the target named is Phospholipid hydroperoxide glutathione peroxidase GPX4 (Homo sapiens) (UniProt P36969). Put plainly: Primary qHTS Assay for Inhibitors of Recombinant Selenoprotein Glutathione Peroxidase 4 (GPX4) (AID 1845192). Note: nearly all actives have a fitted effect of over 65% in size. Summed up:
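NADPH consumption followed by fluorescence at 340/450 nm, t=0 and after 15 min at room temperature. Reaction started with cumene hydroperoxide (0.5 mM final) after 30 min compound–GPX4 preincubation; final 200 nM GPX4, 100 nM GR, 1 mM GSH, 0.5 mM NADPH.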

In assay [3] the target is Luciferin 4-monooxygenase (Photinus pyralis) (UniProt P08659). Put plainly: Primary firefly luciferase (FLuc) qHTS assay for identification of artifact compounds. (AID 1845220). Note: nearly all actives have a fitted effect of over 60% in size. Note: potency is the fitted concentration of half-maximal effect. Summed up: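 FLuc 10 nM; luciferin 10 uM; ATP 10 uM; Tris-acetate pH 7.6, Mg-acetate 10 mM; 15 min RT preincubation; 5 min reaction; luminescence.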
Assay [4] in a line: Primary fluorescence-based thiol-reactive (MSTI) qHTS assay for identification of artifact compounds. (AID 1845221). Note: nearly all actives have a fitted effect of over 65% in size. Note: potency is the fitted concentration of half-maximal effect. Summed up:
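In PBS pH 7.4 with 2% DMSO, each compound met 4 uM MSTI for one hour at ambient temperature, shielded from light, before fluorescence detection.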

Assay [5] relates to Nanoluciferase (engineered Oplophorus gracilirostris luciferase). Put plainly: Primary Nanoluciferase (NLuc) qHTS assay for identification of artifact compounds. (AID 1845222).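 Note: NLuc secreted into diluted conditioned medium of S16 cells; series mostly up to about 54 µM.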 Summed up: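 NLuc from S16 cell medium (1:55) plus test compounds, 15 min, room temperature. Luminescence after Nano-Glo (1:100) addition, 5 min.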
The nature of assay [6]: Primary redox qHTS assay for identification of artifact compounds. (AID 1845223). Summed up:
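Redox-cycling detection via DTT (250 uM final) oxidation coupled to Amplex Red (25 uM)/HRP (250 mU/mL) in HBSS. 15 min preincubation plus 30 min after DTT, room temperature. Ex/Em 525/598 nm; 4-parameter Hill fit against DMSO and 10 uM DA3003.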

Values without a mark were called inactive. Inconclusive results are not listed. Activity calls are given as the source filed them. Calls come from the whole dose curve; as a rule, active = well fitted curve in the direction sought with a large enough effect; inconclusive = small, poorly fitted or top-dose-only effect, or another doubt; inactive = no such curve, though single readings can be large; an effect the other way counts as inactive or inconclusive.

Sequence of Glutathione peroxidase 1 (Homo sapiens) (P07203 whole entry, looked up): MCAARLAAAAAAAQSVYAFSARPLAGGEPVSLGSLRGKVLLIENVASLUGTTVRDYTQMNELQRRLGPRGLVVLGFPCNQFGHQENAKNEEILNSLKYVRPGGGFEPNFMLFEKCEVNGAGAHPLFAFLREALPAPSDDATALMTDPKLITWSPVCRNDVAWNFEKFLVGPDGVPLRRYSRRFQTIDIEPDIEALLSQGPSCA
Sequence of Phospholipid hydroperoxide glutathione peroxidase GPX4 (Homo sapiens) (P36969 whole entry, looked up): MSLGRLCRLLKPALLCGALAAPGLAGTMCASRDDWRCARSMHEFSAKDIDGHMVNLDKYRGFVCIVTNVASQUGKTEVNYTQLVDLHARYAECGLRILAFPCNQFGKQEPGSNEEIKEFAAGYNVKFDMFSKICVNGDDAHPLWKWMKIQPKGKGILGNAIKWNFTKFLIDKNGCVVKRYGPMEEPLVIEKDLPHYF

Turning to `COc1cc(/C=C2\CC[C@H]3COC[C@@H](c4cc(F)c(F)c(F)c4)N3C2=O)ccc1-n1cnc(C)c1`, the Potency result in assay [1], in assay [2], in assay [3], in assay [4], in assay [5] and in assay [6] was “inactive” each time.

`Cc1ccc(S(=O)(=O)N2CCC[C@H]2c2ccc(F)cc2)cc1`: the Potency entry in assay [1], in assay [2], in assay [3], in assay [4], in assay [5] and in assay [6] was “inactive” throughout.

As to `O=C(Nc1nc2cc(C(F)(F)F)cc(NC3CC3)n2n1)c1cccnc1`, the Potency result in assay [1], in assay [2], in assay [3], in assay [4], in assay [5] and in assay [6] was “inactive” in each case.

With `CC(C)(Cc1ccccc1)NCC(O)c1ccc(O)c(NS(C)(=O)=O)c1` (centres undefined), the Potency result in assay [1], in assay [2], in assay [3], in assay [4], in assay [5] and in assay [6] was “inactive” in each case.

Take `CC(C)C(C)C(O)C1CC23CC(=O)C4(O)C(=C2CCC3C1C)C=CC1(O)CC(O)CCC14C` (centres undefined): the Potency result in assay [1], in assay [2], in assay [3], in assay [4], in assay [5] and in assay [6] was “inactive” each time.

In the case of `CN1CCN(C(=O)CN[C@@H]2C[C@H]2c2ccc(OCc3ccccc3)cc2)CC1`, the Potency entry in assay [1], in assay [2], in assay [3], in assay [4], in assay [5] and in assay [6] was “inactive” each time.

With `COCCNCc1ccc(-c2cc3nccc(Oc4ccc(NC(=O)C5(C(=O)Nc6ccc(F)cc6)CC5)cc4F)c3s2)nc1`, the Potency entry in assay [1], in assay [2], in assay [3], in assay [4], in assay [5] and in assay [6] was “inactive” in each case.

Take `O=C(NCCCn1ccnc1)c1cc(-c2ccco2)on1`: the Potency result in assay [1], in assay [2], in assay [3], in assay [4], in assay [5] and in assay [6] was “inactive” each time.

Consider `Cc1cnn(-c2ccccc2)c1NC(=O)COCc1ccccc1`, for which the Potency result in assay [1], in assay [2], in assay [3], in assay [4], in assay [5] and in assay [6] was “inactive” each time.

Consider `C=C1C(=O)O[C@@H]2[C@H]1CC[C@H](C)C(CCC(=O)O)C2(C)O` (some centres undefined), for which the Potency entry in assay [1], in assay [2], in assay [3], in assay [4], in assay [5] and in assay [6] was “inactive” each time.

Turning to `CCn1c(=O)n([C@H]2CCCN(c3nccc(-c4cc5ccccc5o4)n3)C2)c2ccccc21`, the Potency entry in assay [1], in assay [2], in assay [3], in assay [4], in assay [5] and in assay [6] was “inactive” throughout.

As for `C/C=C(\C)C(=O)OC1C=C(C)CC(OC(=O)c2ccc(O)cc2)C2C1(C)CCC2(O)C(C)C` (centres undefined), the Potency entry in assay [1], in assay [2], in assay [3], in assay [4], in assay [5] and in assay [6] was “inactive” in each case.

On to `CN(C)C(=O)NC1(c2ccccc2)CCN(CCC[C@]2(c3ccc(Cl)c(Cl)c3)CCCN(C(=O)c3ccccc3)C2)CC1`, for which the Potency result in assay [1], in assay [2], in assay [3], in assay [4], in assay [5] and in assay [6] was “inactive” throughout.

`O=C(NCCCCN1CCN(c2cccc(Cl)c2Cl)CC1)c1cc2ccccc2s1`: the Potency entry in assay [1], in assay [2], in assay [3], in assay [4], in assay [5] and in assay [6] was “inactive” each time.

On to `C=C1CC[C@@H](O)[C@]2(C)C[C@H]3OC(=O)C(=C)[C@H]3CC12` (some centres undefined), for which the Potency result in assay [1], in assay [2], in assay [3], in assay [4], in assay [5] and in assay [6] was “inactive” throughout.

For `CC(C)(O)C1Cc2c(ccc(C(=O)CCc3ccccc3)c2O)O1` (centres undefined), the Potency entry in assay [1], in assay [2], in assay [4], in assay [5] and in assay [6] was “inactive” in each case. Also, in assay [3], the Potency was 0.294 µM (active).

For `CCN1CCN(Cc2ccc(C(=O)Nc3ccc(C)c(Oc4ccc5c(c4)CC(=O)N5)c3)cc2C(F)(F)F)CC1`, the Potency result in assay [1], in assay [2], in assay [3], in assay [4], in assay [5] and in assay [6] was “inactive” throughout.

Turning to `C=C1C(=O)O[C@H]2C3=C(C)CCC[C@]3(C)C(=O)C[C@@H]12`, the Potency entry in assay [1], in assay [2], in assay [3], in assay [4], in assay [5] and in assay [6] was “inactive” throughout.

In the case of `OC(c1ccc(-c2ccc(CN3CCN(Cc4ccncc4)CC3)cc2)c(F)c1)(C(F)(F)F)C(F)(F)F`, the Potency entry in assay [1], in assay [2], in assay [3], in assay [4], in assay [5] and in assay [6] was “inactive” throughout.

Turning to `O=c1[nH]c2ccccc2n1CCN1CCN(c2cccc(C(F)(F)F)c2)CC1`, the Potency result in assay [1], in assay [2], in assay [3], in assay [4], in assay [5] and in assay [6] was “inactive” each time.

Take `CNc1nc(NCc2ccc(NS(C)(=O)=O)cc2Cl)cc(-c2ccccn2)n1`: the Potency entry in assay [1], in assay [2], in assay [3], in assay [4], in assay [5] and in assay [6] was “inactive” throughout.

On to `C[C@@H]1CCCN1CCc1cc2cc(-c3ccc(C#N)cc3)ccc2o1`, for which the Potency result in assay [1], in assay [2], in assay [3], in assay [4], in assay [5] and in assay [6] was “inactive” each time.

With `C=C[C@](C)(O)CC[C@H]1C(C)=CC(=O)[C@H]2C(C)(C)CCC[C@]12C`, the Potency entry in assay [1], in assay [2], in assay [3], in assay [4], in assay [5] and in assay [6] was “inactive” throughout.

With `C=C1C(=O)O[C@@H]2C[C@H](C)C3=CC(=O)[C@H](O)[C@@]3(C)C[C@H]12`, the Potency result in assay [1], in assay [2], in assay [3], in assay [5] and in assay [6] was “inactive” each time. Besides, in assay [4], the Potency is 11.9 µM (active).

Take `Nc1ncnc2c1c(-c1ccc(Cl)cc1)nn2-c1cccc(-c2cnnn2Cc2cccc(-c3ccccc3)c2)c1`: the Potency result in assay [1], in assay [2], in assay [3], in assay [4], in assay [5] and in assay [6] was “inactive” each time.

`CC(C)Oc1ccc(-c2cnc3c(-c4ccnc5ccccc45)cnn3c2)cc1`: the Potency result in assay [1], in assay [2], in assay [3], in assay [4], in assay [5] and in assay [6] was “inactive” each time.

For `CNC(C)C(=O)NC(C(=O)N1CCCC1C(=O)Nc1snnc1-c1ccccc1)C1CCCCC1` (centres undefined), the Potency result in assay [1], in assay [2], in assay [3], in assay [4], in assay [5] and in assay [6] was “inactive” each time.

`CNCCCC1(c2ccccc2)OC(C)(C)c2ccccc21` (centres undefined): the Potency result in assay [1], in assay [2], in assay [3], in assay [4], in assay [5] and in assay [6] was “inactive” in each case.

Turning to `COc1ccc(-c2cc3onc(-c4ccncc4)c3c(=O)n2C)cc1`, the Potency entry in assay [1], in assay [2], in assay [4], in assay [5] and in assay [6] was “inactive” each time. For the same compound, in assay [3], the Potency is 1.9 µM (active).

As to `CCN1CCN(Cc2ccc(NC(=O)c3ccc(C)c(Oc4ccnc5[nH]ccc45)c3)cc2C(F)(F)F)CC1`, the Potency entry in assay [1], in assay [2], in assay [3], in assay [4], in assay [5] and in assay [6] was “inactive” in each case.

For the compound `C=C1CCC2C(C)(C)CCCC2(C)C1CC/C(C)=C\CO` (centres undefined), the Potency result in assay [1], in assay [2], in assay [3], in assay [4], in assay [5] and in assay [6] was “inactive” each time.

Consider `O=C(Cc1c(F)cccc1F)Nc1cc(OCc2ccc(Cl)cc2)ccn1`, for which the Potency result in assay [1], in assay [2], in assay [3], in assay [4], in assay [5] and in assay [6] was “inactive” throughout.

With `COc1ccc(-n2c(SCCCN3C(=O)c4cccc5cccc(c45)C3=O)nnc2-c2ccncc2)cc1`, the Potency result in assay [1], in assay [2], in assay [3], in assay [4], in assay [5] and in assay [6] was “inactive” throughout.

With `COc1cc2ncnc(Oc3ccc(CC(=O)Nc4cnn(C(C)C)c4)cc3)c2cc1OC`, the Potency entry in assay [1], in assay [2], in assay [3], in assay [4], in assay [5] and in assay [6] was “inactive” in each case.

On to `COc1ccc(C[C@H]2COC(=O)[C@@H]2Cc2ccc(O[C@@H]3O[C@H](CO)[C@@H](O)[C@H](O)[C@H]3O)c(OC)c2)cc1OC`, for which the Potency result in assay [1], in assay [2], in assay [3], in assay [4], in assay [5] and in assay [6] was “inactive” each time.

Take `C#CCCCn1cc(-c2cccc3c2N[C@H](C)CC(=O)N3)cn1`: the Potency result in assay [1], in assay [2], in assay [3], in assay [4], in assay [5] and in assay [6] was “inactive” in each case.

On to `c1cc(-c2cnn3cc(-c4ccc(N5CCNCC5)cc4)cnc23)c2cccnc2c1`, for which the Potency entry in assay [1], in assay [2], in assay [3], in assay [4], in assay [5] and in assay [6] was “inactive” throughout.

As to `C/C(=C/CO)CCC1C(C)CCC2C(C)(C)CCCC12C` (centres undefined), the Potency result in assay [1], in assay [2], in assay [3], in assay [4], in assay [5] and in assay [6] was “inactive” in each case.

Regarding `O=S(=O)(c1ccc(Cl)cc1)N1CCN(c2ccnc3cc(Cl)ccc23)CC1`, the Potency result in assay [1], in assay [2], in assay [3], in assay [4], in assay [5] and in assay [6] was “inactive” each time.
